# Compounds with a hit are over-represented: about 2.4% of the library has one in this group of screens.
# POLB inh – DNA polymerase beta (human) inhibition; Potency, µM (series often up to 114 µM), for the others: at the top dose activity change, negative = inhibition, actives largely listed as inhibitors; 340,000 tested, 1.3% active; P06746; Pol beta primer extension/strand displacement, fluorescence kinetic; AID 485314; further: on the % scale 0 is the no-effect control and ±100 the full control effect
#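 Human Pol beta at 10 nM; strand-displacement substrate 50 nM final. Compound exposure 15 min at room temperature before start, reaction 10 min at room temperature.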
# Pol iota inh – inhibitors of human DNA polymerase iota. Q9UNA4. Pol iota fluorescent replication assay, 10 min. Potency, µM (doses to about 115 µM), inactives show at the highest dose activity, negative = inhibition, actives largely listed as inhibitors. 390,000 tested, 1% active. AID 588590
#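 Fluorescent replication assay read twice, at 0 min and 10 min after adding 50 nM (final) substrate. Enzyme (10 nM) and compounds were first incubated 15 min at room temperature; enzyme-free buffer wells were negative controls.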
# WRN inhibitor – WRN helicase (human) inhibition; Potency, µM (titrated, usually from 114 µM), without a hit: at the top dose activity change, negative = inhibition, hits mostly inhibitors; WRN helicase unwinding, fluorescent forked duplex, kinetic; 360,000 tested, 0.46% active; Q14191; AID 651768; further: on the % scale 0 is the no-effect control and ±100 the full control effect; nearly all actives have a fitted effect of over 55% in size
# Target sequence (Q14191 whole entry, looked up): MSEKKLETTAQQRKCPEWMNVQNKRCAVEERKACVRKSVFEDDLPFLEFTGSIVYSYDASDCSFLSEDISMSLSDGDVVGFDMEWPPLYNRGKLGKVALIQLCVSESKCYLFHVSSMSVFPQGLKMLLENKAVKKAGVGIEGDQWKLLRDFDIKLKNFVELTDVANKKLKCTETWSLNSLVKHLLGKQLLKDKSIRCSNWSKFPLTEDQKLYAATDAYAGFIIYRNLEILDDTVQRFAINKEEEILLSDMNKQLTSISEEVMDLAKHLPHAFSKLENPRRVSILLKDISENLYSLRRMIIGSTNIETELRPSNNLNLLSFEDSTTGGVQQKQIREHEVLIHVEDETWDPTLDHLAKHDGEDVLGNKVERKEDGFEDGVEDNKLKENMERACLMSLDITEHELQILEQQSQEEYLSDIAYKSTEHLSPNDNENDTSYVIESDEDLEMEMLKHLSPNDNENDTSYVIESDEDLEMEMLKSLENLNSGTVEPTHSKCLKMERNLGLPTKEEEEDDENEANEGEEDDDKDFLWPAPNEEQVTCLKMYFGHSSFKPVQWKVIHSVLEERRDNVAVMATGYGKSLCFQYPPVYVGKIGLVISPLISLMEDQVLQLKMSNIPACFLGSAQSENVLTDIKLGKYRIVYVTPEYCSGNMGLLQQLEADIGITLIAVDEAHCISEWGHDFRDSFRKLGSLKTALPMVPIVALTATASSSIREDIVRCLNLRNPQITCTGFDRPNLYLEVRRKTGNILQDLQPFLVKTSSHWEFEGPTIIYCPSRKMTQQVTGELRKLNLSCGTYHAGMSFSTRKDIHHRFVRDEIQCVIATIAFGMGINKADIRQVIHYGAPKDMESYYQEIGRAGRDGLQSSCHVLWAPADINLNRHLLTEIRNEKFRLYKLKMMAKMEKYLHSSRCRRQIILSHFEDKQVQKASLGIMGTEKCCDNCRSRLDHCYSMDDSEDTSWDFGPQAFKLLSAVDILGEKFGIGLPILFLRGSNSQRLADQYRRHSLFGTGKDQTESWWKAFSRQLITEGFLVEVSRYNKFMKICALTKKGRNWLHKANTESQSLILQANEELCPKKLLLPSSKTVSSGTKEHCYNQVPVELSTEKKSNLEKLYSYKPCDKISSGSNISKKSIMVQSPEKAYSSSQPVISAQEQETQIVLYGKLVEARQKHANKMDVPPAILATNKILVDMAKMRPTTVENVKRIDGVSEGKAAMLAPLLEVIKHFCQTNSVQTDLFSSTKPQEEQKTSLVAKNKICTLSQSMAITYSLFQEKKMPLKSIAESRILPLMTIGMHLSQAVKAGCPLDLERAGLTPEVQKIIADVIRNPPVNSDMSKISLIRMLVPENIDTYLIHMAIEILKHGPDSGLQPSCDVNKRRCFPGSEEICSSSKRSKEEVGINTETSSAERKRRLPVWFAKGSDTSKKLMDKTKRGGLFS
#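 Screening of the MLSMR collection measured strand separation of a quenched forked DNA duplex (100 nM) by 20 nM WRN with 2 mM ATP, all final. Compounds were preincubated with enzyme 15 min at room temperature.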
# POLH inh – inhibitors of human DNA polymerase eta. AID 588591. Q9Y253. recombinant Pol eta, fluorescent DNA replication assay. 390,000 tested, 1.2% active. Potency, µM (titrated, usually from 114 µM), without a hit: at the top dose activity change, negative = inhibition, most hits filed as inhibitors; further: on the % scale 0 is the no-effect control and ±100 the full control effect
#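 Pol eta at 10 nM preincubated with compounds 15 min at room temperature; reaction started with fluorescent substrate (50 nM final) and read kinetically at 0 and 10 min.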
# Pol kappa inh – DNA polymerase kappa (human) inhibition. Q9UBT6. purified Pol kappa, fluorescent DNA synthesis assay, 10 min. Potency, µM (series often up to 107 µM), without a hit: at the highest dose activity, negative = inhibition, actives largely listed as inhibitors. 400,000 tested, 0.53% active. AID 588579; further: on the % scale 0 is the no-effect control and ±100 the full control effect
#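 Kinetic fluorescence screen: compound preincubated 15 min RT with 10 nM enzyme; 50 nM substrate (final) initiates; reads at 0/10 min.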
# FEN1 inh – inhibitors of human flap endonuclease 1 | P39748 | Recombinant FEN1 flap cleavage, fluorescence, 15 min | Potency, µM (doses to about 114 µM), without a hit: top-dose activity change, negative = inhibition, actives largely listed as inhibitors | 390,000 tested, 0.35% active | AID 588795; further: on the % scale 0 is the no-effect control and ±100 the full control effect; nearly all actives have a fitted effect of over 65% in size
#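 Recombinant FEN1 (10 nM) was preincubated with pin-transferred compounds for 15 min at room temperature, then flap DNA substrate (50 nM final) was added. Plates were read at 0 and 15 min, and normalized concentration–response data were fitted to a four-parameter Hill equation.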
# Starred values were filed as active, the others as inactive; ? = inconclusive; nt = no result given; ! = a repeat was not active; [ ] = dose if it differs, or a comment. The call rests on the fitted dose curve; in most records, active means well fitted curve in the direction sought with a large enough effect; inconclusive means small, poorly fitted or top-dose-only effect, or another doubt; inactive means no such curve, though single readings can be large; an effect the other way counts as inactive or inconclusive. Potency means the concentration at half of the fitted maximal effect.
SMILES,POLB inh,Pol iota inh,WRN inhibitor,POLH inh,Pol kappa inh,FEN1 inh
Cc1cc(C)cc(NC(=O)C2CCN(S(=O)(=O)c3ccc4c(c3)NC(=O)C(C)S4)CC2)c1 (stereo not given),-1%,36%,-14%[57.1 µM],-26%,-8%,-14%
O=C(Cc1cccs1)Nc1ccc(N2CCOCC2)cc1,25µM*,?,-21%[57.1 µM],25µM*,-26%,-2%
CCCCn1c(SCC(=O)c2ccc(O)c(O)c2)nc2ccsc2c1=O,?,?,?,8.9µM*,-22%,7%
CC(C(=O)c1ccccc1)[n+]1cccc(Cl)c1 (stereo not given),nt,8%,nt,nt,-8%,-11%
Cc1nn(Cc2ccc(Cl)cc2)c(C)c1NC(=O)c1cc(-c2ccco2)on1,1%,-22%,-4%,6%,-30%,-12%
COc1cc(NCc2ccccc2)c2ncn(C(C)C)c2c1,nt,61%,4%,-16%,-3%,-18%
CN1/C(=C/c2cccc[n+]2C)Sc2ccccc21,32µM*,?,-1%[11.6 µM],2%,-8%,45µM*
O=C(O)c1cccc(N2C(=O)c3ccc(Oc4ccc(Cl)cc4)cc3C2=O)c1,89µM*,56%,-8%,0%,-26%,-30%
CCCS(=O)(=O)c1ncc(Cl)c(C(=O)N2CCN(c3ccc(OC)cc3)CC2)n1,-1%,-12%,nt,-6%,-4%[60.1 µM],?
COc1cc(/C=C(\C#N)C(=O)Nc2cccc(C(=O)O)c2)ccc1OCc1ccc(F)cc1,45µM*,?,0%[11.6 µM],50µM*,-11%,?
CCCCN(C)CCCNC(=O)Cn1ncc2c3ccccc3n(Cc3ccccc3F)c2c1=O,7%,15%,nt,-15%,-20%,11%
O=C(CCNS(=O)(=O)c1ccccc1)OCC(=O)c1ccc(F)cc1,nt,30%,-12%,-10%,5%,-5%
CCOc1ccc2noc3c2c1C(=O)c1ccccc1-3,17%,3%,3%,-15%,14%,-7%
O=S(=O)(Nc1ccc(-c2csc(-c3ccccc3)n2)cc1)c1ccc(F)cc1,?,-28%,-6%,-18%,-3%,-17%
CN(C)c1ccc(N=Cc2cccc3ccccc23)cc1,nt,15%,nt,nt,-26%,-2%
C[n+]1c(/C=C/c2ccnc3ccccc23)cc(/C=C/c2ccnc3ccccc23)c2ccccc21,nt,?,nt,nt,-31%,10µM*
COc1cc(/C=N/Nc2ccc(Cl)c(C(=O)O)c2)ccc1OC(=O)c1cccs1,?,80%,0%[11.6 µM],79µM*,-12%,-1%
C=CC[n+]1ccc(/C=C2\C=Cc3cc(C)ccc3N2CC)c2ccccc21,?,?,40µM*,-15%,50µM*,?
O=C(Cc1cc(=O)[nH][nH]1)N/N=C/C(Cl)=C/c1ccccc1,50µM*,3.2µM*!,-2%[11.6 µM],?,-30%,2%
Cc1ccc(-n2c(O)c(/C=N/Nc3ccc(S(=O)(=O)N4CCOCC4)cc3[N+](=O)[O-])c3ccccc3c2=O)c(C)c1,79µM*,?,-35%[57.1 µM],45µM*,-16%,-8%
O=c1c(Cl)c(N2CCCCC2)cnn1-c1nc2ccccc2[nH]1,-5%,12%,-2%,0%,-9%,2%
Cc1cc(C(=O)N2CCN(S(=O)(=O)c3ccccc3C#N)CC2)c(C)o1,nt,31%,-10%,-25%,-15%,-3%
Clc1cccc(Cl)c1C1Nc2cccc3cccc(c23)N1,-59%,35µM*,-10%[57.1 µM],-4%,-39%,-15%
CCNc1nc(NCC)n2c(SCC(=O)Nc3ccccc3C(F)(F)F)nnc2n1,nt,79µM*,2%[11.6 µM],?,?,4%
CN(CC(=O)Nc1cccc(F)c1)C(=O)c1ccc(COc2ccccc2)cc1,nt,79µM*,1%[11.6 µM],-16%,1%,-1%
SMILES,POLB inh,Pol iota inh,WRN inhibitor,POLH inh,Pol kappa inh,FEN1 inh
N#Cc1ccc(-c2cccnc2)nc1SCC(=O)Nc1sc2c(c1C#N)CCC2,?,14µM*,-1%[11.6 µM],79µM*,79µM*,-6%
O=C(CCl)N(Cc1cc(=O)[nH]c2ccccc12)c1ccccc1,29%,?,-4%,50µM*,-3%,-14%
CC(C)OCc1cc(CN2CCN(c3cccc(C(F)(F)F)c3)CC2)c(O)c2ncccc12,19%,11%,nt,3%,0%,1%
C=CCOc1ccc(/C=C2\SC(=S)N(C(C(=O)O)c3ccccc3)C2=O)cc1 (stereo not given),5%,?,-13%[11.6 µM],79µM*,-4%,1%
Cc1oc2c(c1C(=O)O)C(=O)c1ccccc1C2=O,3%,?,3%,-29%,-17%,11%
COc1ccc(N2Cc3cccc(C(=O)O)c3C2=O)cc1,7.1µM*,?,50µM*,4µM*,?,-16%
C1CCC[C@H]2CCCN3CC[C@H](CCCCCC[C@@H]4CCCN5CC[C@H](CC1)OC45)OC23,nt,nt,nt,nt,5%[19.4 µM],nt
COc1ccc(-n2c(=O)c3ccccc3n(CC(=O)NCCc3ccccc3)c2=O)c(OC)c1,-9%,-11%,nt,-2%,0%,2%
Cc1ccc(C2=NOC(=O)/C2=C\C=C\c2ccccc2)cc1,?,?,35µM*,89µM*,-21%,-12%
CC(=O)c1cccc(NC(=O)c2c(N3CCCC3=O)c3cc(F)ccc3n2C)c1,26%,25%,nt,-9%,9%,1%
O=C(OC1Cc2c(O)cc(O)cc2OC1c1cc(O)c(O)c(O)c1-c1c(C2Oc3cc(O)cc(O)c3CC2O)cc(O)c(O)c1O)c1cc(O)c(O)c(O)c1 (stereo not given),nt,nt,nt,nt,0.79µM*,nt
O=C1c2cccc3cc([N+](=O)[O-])cc(c23)C(=O)N1CC1CCCO1 (stereo not given),13%,?,-4%,-10%,-10%,?
CN1CCN(c2oc(-c3ccc(OCc4ccc(Cl)cc4)cc3)nc2C#N)CC1,nt,38%,nt,nt,-11%,-11%
